tim23-1 inh = inhibits growth of tim23-1 mutant yeast | S. cerevisiae tim23-1 growth, BacTiter-Glo luminescence, 24 h | actives 1.3% (n = 330,000) | inhibition, % at 20 µM;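 active = growth inhibition of the mutant yeast at or above 50%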;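 also: temperature-sensitive mutant grown at 25 °C; plate controls were DMSO-treated mutant yeast for no effect and medium wells lacking yeast for full effect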
TIM10 inh = TIM10 yeast growth inhibition; actives 1.4% (n = 330,000); inhibition, % at 10 µM; S. cerevisiae TIM10 strain growth, BacTiter-Glo luminescence, 24 h;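 active = inhibition of 40% or more at the single tested concentration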;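 also: wild-type TIM10 isogenic control strain grown at permissive 25 °C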
PfHsp90 set2 = inhibits growth of yeast expressing Plasmodium falciparum Hsp90; S. cerevisiae expressing PfHsp90, BacTiter-Glo ATP, 48 h; yeast lacking PDR1 and PDR3 efflux regulators; inhibition, % at 9.4 µM; actives 0.32% (n = 310,000);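 active = every replicate shows inhibition above about 80%, whatever the replicate mean, limit read from the data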;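 also: 0% = DMSO neutral controls and 100% = 20 µM radicicol positive controls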
tim10-1 inh = tim10-1 yeast growth inhibition; S. cerevisiae tim10-1 ts strain growth, BacTiter-Glo, 24 h; inhibition, % at 20 µM; actives 2.2% (n = 330,000);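 active = inhibition of at least 40%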;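 also: mutant grown at 25 °C; 0% = DMSO wells with yeast and 100% = wells holding no yeast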
NLRP3 yeast inh = blocks the NALP3 inflammasome reconstituted in yeast; actives 0.39% (n = 330,000); AID 2825; Yeast reconstituted NLRP3/ASC/caspase-1, beta-gal luminescence, 24 h; inhibition, % at 10 µM;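 active = inhibition of 50% or more; inactive = inhibition below 50%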;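 also: plate controls were induced DMSO wells for no effect and uninduced yeast grown without galactose for full effect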
tim10 confirm = confirmation of TIM10 yeast growth inhibitors | shares compounds with TIM10 inh | S. cerevisiae tim10 strain growth, BacTiter-Glo luminescence, 24 h | inhibition, % at 10 µM | actives 63% (n = 4,600) | AID 463215;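 active = inhibition of yeast growth at or above a set limit in either of two replicates at 10 µM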;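 also: this counterscreen used the strain with wild-type TIM10; 0% = yeast with DMSO and 100% = medium wells lacking yeast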
An asterisk follows results filed as active; x = not tested or not shown. A selection: hits, their analogues and other compounds. The true share with any hit is near 3.7%.

SMILES	tim23-1 inh	TIM10 inh	PfHsp90 set2	tim10-1 inh	NLRP3 yeast inh	tim10 confirm
COc1cc2c(c3ccccc13)CCCC2=O	x	x	8	x	x	x
Cc1cccc(NC(=S)N/N=C/C(C)c2ccccc2)c1C (stereo not drawn)	20	41*	-6	31	15	36*
O=C(Nc1ccc(NC(=O)c2ccccc2F)cc1)c1cccs1	47	45*	x	-18	31	26
COc1cc(/C=C(\C#N)c2nc3ccccc3o2)ccc1O	41	-20	11	14	48	x
O=C(OCC(=O)N(CCc1ccccc1)Cc1ccccc1)c1cccc(S(=O)(=O)N2CCOCC2)c1	x	x	-29	x	x	x
CCn1cc(C(=O)O)c(=O)c2cc(F)c(N3CCN(C(=S)NC(=O)c4ccccc4Br)CC3)cc21	-1	-21	-34	4	10	x
CCCCC[C@@H]1C=C(C(=O)O)[C@H](c2ccc(OC)c(OC)c2)N1S(=O)(=O)c1ccc(C)cc1	-9	97*	-4	6	7	11
CC(CCC(=O)O)C1CCC2C3CC(O)C4CC(O)CC[C@]4(C)C3CCC12C (stereo partly drawn)	x	x	6	x	x	x
CCNC(=O)CSc1nnc(-c2ccccc2Br)n1-c1cccc(C(F)(F)F)c1	-2	47*	16	23	-9	6
CC(/C=C1\SC(=S)N(NS(=O)(=O)c2ccc(C)cc2)C1=O)=C\c1ccccc1	29	48*	-46	28	-14	25
CC(C)(C)n1nnnc1C(c1ccncc1)N(Cc1ccccc1)Cc1ccco1 (stereo not drawn)	34	42*	0	31	13	-4
COc1cccc(Nc2nnc(SCC3CCCCO3)s2)c1 (stereo not drawn)	43	36	-11	16	-15	x
Cn1cc(/C=C2\SC(=O)N(c3ccc(O)cc3)C2=O)c2ccccc21	33	44*	-5	29	4	38*
O=S(=O)(N/N=C/c1cccnc1)c1ccc(Cl)c(Cl)c1	6	11	23	11	15	x
CC(Sc1nc(N)c2c3c(sc2n1)CSC(C)(C)C3)C(=O)Nc1ccccc1 (stereo not drawn)	39	47*	10	36	8	-35
COc1ccccc1NC(=S)N/N=C1\CC(C)(C)Oc2ccc(O)cc21	6	19	-4	9	37	x
CSc1ccccc1NC(=S)Nc1cccc(C(F)(F)F)c1	-2	6	13	12	18	x
Cc1cc(-c2ccccc2)nc(N/N=C/c2ccco2)n1	42	45*	x	39	6	37*
CCN(Cc1ccccc1)c1ccc(/C=N/NC(=S)NC(C)C)cc1	29	43*	-22	36	19	45*
Cc1cc(C)c2c(N)c(C(=O)C(C)(C)C)sc2n1	-3	8	-23	24	-9	x
O=C(COC(=O)c1ccc([N+](=O)[O-])s1)Nc1ccccc1	40	46*	10	17	16	-7
c1cnc2ccc(C(c3nnnn3C3CCCCC3)N3CCCCC3)cc2c1 (stereo not drawn)	40	4	-4	37	-2	x
Cc1ccc2nc(Cl)c(CN(C(=O)c3cnccn3)C3CCCCC3)cc2c1	39	41*	15	39	14	28*
C/C(=C\C(=O)OCC(=O)NCc1ccccc1)C(=O)OCC(=O)NCc1ccccc1	-8	0	15	17	-4	x
CC1(C)Cc2c(cnn2-c2ccc(F)cc2)C(NC(=O)c2ccc(=O)oc2)C1 (stereo not drawn)	16	14	8	25	12	x
O=C(Nc1ccc2nc3n(c(=O)c2c1)CCCCC3)C(=O)N1CCN(c2ccc(F)cc2)CC1	19	1	-19	27	11	x
NC1CCN(c2cccc(Cl)n2)CC1	4	2	x	-1	12	x
Cc1ccc(/C=C/C(=O)c2cc(Br)ccc2OC(=O)c2ccco2)cc1	40	47*	-14	37	-11	44*
CC(C)CC(=O)NC(=S)Nc1cccc(NC(=O)c2ccccc2Cl)c1	34	45*	12	22	-8	34*

Source: PubChem BioAssay (several laboratories)
